From PubChem BioAssay AID1851 (National Center for Advancing Translational Sciences (NCATS), 2009)
Among all 16,000 compounds or so, about 2,600 (16%) were called active. Inconclusive results (about 20%) are left out. The list is a sample of the results. A number with no mark means an inactive call. Calls come from the whole dose curve; as a rule, active = well fitted curve in the direction sought with a large enough effect; inconclusive = small, poorly fitted or top-dose-only effect, or effect the other way; inactive = no such curve, though single readings can be large or run the other way.

target: Cytochrome P450 2D6 (Homo sapiens) (UniProt P10635); test: Cytochrome panel assay with activity outcomes; details: recombinant CYP, pro-luciferin dealkylation, luminescence, p450-cyp2d6; series mostly up to 57.1 µM; activity, negative = inhibition: at the top concentration
Sequence (P10635 whole entry, looked up): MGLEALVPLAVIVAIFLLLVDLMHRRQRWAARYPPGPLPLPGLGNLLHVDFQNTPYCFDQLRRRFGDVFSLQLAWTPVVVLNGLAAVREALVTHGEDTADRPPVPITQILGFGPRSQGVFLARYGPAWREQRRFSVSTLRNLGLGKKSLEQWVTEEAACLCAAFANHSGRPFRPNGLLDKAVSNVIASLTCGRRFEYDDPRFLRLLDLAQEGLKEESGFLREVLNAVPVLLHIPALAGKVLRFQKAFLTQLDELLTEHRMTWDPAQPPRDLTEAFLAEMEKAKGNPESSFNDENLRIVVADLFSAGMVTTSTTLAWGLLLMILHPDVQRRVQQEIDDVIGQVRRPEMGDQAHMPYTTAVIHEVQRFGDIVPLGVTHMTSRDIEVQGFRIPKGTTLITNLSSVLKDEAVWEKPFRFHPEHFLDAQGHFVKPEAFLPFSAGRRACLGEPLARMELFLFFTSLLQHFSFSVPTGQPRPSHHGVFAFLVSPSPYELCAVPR
% is set by controls: 0 for no effect and ±100 for the full control effect.

Structure (SMILES)	activity, negative = inhibition	AC50
Nc1nonc1-c1nc2ccccc2n1Cc1ccc(F)cc1Cl	0.412%	–
Cc1c(CC(C)(C)C(=O)O)n(Cc2ccc(Cl)cc2)c2ccc(F)cc12	13.4%	–
CCOC(=O)c1[nH]c2ccc(Cl)cc2c1-c1ccccc1	7.26%	–
Cc1cccc(C(=O)NC2CCN(C(=S)NCc3ccco3)CC2)c1	-18.9%	–
COc1cccc(OCCCOc2ccccc2C(C)C)c1	-22.8%	–
CCN(CC)c1ccc(NC(=O)CSc2nnc3nc(C)cc(C)n23)cc1	12.6%	–
Cn1c(SC2=CS(=O)(=O)c3ccccc32)nc2ccccc21	1.48%	–
COC(=O)N1CCC2(CCN(C(=O)NC(C)C)CC2)CC1	-13.5%	–
OCCN(CCO)c1ncnc2nc[nH]c12	-3.25% [at 11.4 µM]	–
CCOC(=O)CCN1C(=O)[C@H]2[C@@H]3[C@H](O)[C@H](O)CC(=O)[C@H]3CC[C@H]2C1=O	-6.39% [at 11.4 µM]	–
COc1ccc(OC(=O)c2ccncc2)cc1	-16.3%	–
O=C(c1csnn1)N1CCC2(CCCN(c3ccc(-c4ccccc4)cc3)C2)CC1	-2.24%	–
C[C@@]12C=CC(=O)C=C1CC[C@@H]1[C@@H]2[C@H](O)C[C@]2(C)[C@@H]1CC[C@]2(O)C(=O)CO	-2.91% [at 25.6 µM]	–
COC(=O)c1cccc(NC(=O)CCCOc2ccccc2)c1	–	10 µM (active)
N[C@H](C(=O)O)C1[C@H](C(=O)O)[C@H]1C(=O)O (some centres undefined)	–	7.94 µM (active)
COC(=O)C/C=C\[C@@H](C)[C@@H](/C=N\O[C@@H](C)c1cn([C@H](CO)Cc2ccccc2)nn1)NS(=O)(=O)c1ccc(C)cc1	-17.6% [at 11.4 µM]	–
CC(=O)OCC(=O)[C@@]1(OC(C)=O)[C@H](C)C[C@H]2[C@@H]3C[C@H](F)C4=CC(=O)C=C[C@@]4(C)[C@]3(F)[C@H](O)C[C@@]21C	-1.58% [at 25.6 µM]	–
CCOC(=O)CCN1C(=O)[C@H]2[C@H]3[C@H](O)[C@H](O)C/C(=N/O[C@@H]4O[C@@H](COC(C)=O)[C@@H](OC(C)=O)[C@@H](OC(C)=O)[C@H]4OC(C)=O)[C@@H]3CC[C@@H]2C1=O	–	3.16 µM (active)
CCc1cc2c(nc1CC)CCN(CC/C(C)=N/O[C@@H](C)c1cn([C@H](CO)Cc3ccccc3)nn1)C2	2.14% [at 11.4 µM]	–
CCC(C)(C)n1nnnc1C(c1cc2cc3c(cc2[nH]c1=O)OCO3)N1CCCCC1 (centres undefined)	-25.4%	–
Brc1ccc([C@H]2CN3CCSC3=N2)cc1	-14.8%	–
O=C(O)[C@@H](O)[C@@H](O)[C@@H](O[C@H]1O[C@@H](CO)[C@@H](O)[C@@H](O)[C@@H]1O)[C@@H](O)CO	0.496% [at 25.6 µM]	–
Cc1ccc(C)c(NC(=O)c2ncn[nH]2)c1	8.78%	–
CCC[C@@H]1O[C@@H]2C[C@@H]3[C@H]4CCC5=CC(=O)C=C[C@@]5(C)[C@H]4[C@H](O)C[C@@]3(C)[C@@]2(C(=O)CO)O1	4.49% [at 25.6 µM]	–
C[C@@]12CCC(=O)C=C1CC[C@H]1[C@@H]2[C@@H](O)C[C@]2(C)[C@@H]1CC[C@@]2(O)C(=O)COC(=O)C1CCCC1	8.32% [at 11.4 µM]	–

Structure (SMILES)	activity, negative = inhibition	AC50
COc1ccc(-c2noc(N(C)CC(=O)Nc3cccc(C(F)(F)F)c3)n2)cc1	–	35.5 µM (active)
CC(NC(=O)c1ccc(Cl)cc1)c1nnc(SCc2ccc([N+](=O)[O-])cc2)n1C (centres undefined)	-14.9%	–
C=CCNC(=S)N1CCN(c2ncc3c(=O)c(C(=O)O)cn(CC)c3n2)CC1	-0.755%	–
COc1ccc2c(c1)Cc1cc(N=[N+]([O-])c3ccc4c(c3)Cc3cc(OC)ccc3-4)ccc1-2	-7.57% [at 11.4 µM]	–
CCCCCC1=C2CNC(CC(C)C)(C(=O)OC)C=C2C(C)C1=O (centres undefined)	–	5.01 µM (active)
COCCCNC(=O)C1CCN(S(=O)(=O)N(CC(C)C)CC(C)C)CC1	–	inactive
Oc1ccc(Cl)cc1Cc1cc(Cl)cc(Cc2cc(Cl)ccc2O)c1O	-10.5% [at 11.4 µM]	–
COc1ccc2nc(NC(C)=O)sc2c1	-22%	–
N[C@H](C(=O)O)[C@@H](O)c1cnc[nH]1	10.8% [at 11.4 µM]	–
CCCC[C@]1(C2CCCC2)Cc2cc(OCC(=O)O)c(Cl)c(Cl)c2C1=O	2.96%	–
CC(C)(C)N1C(=O)[C@@H]2[C@H]3C(=CC[C@H]2C1=O)C(=O)[C@H]1O[C@H]1[C@H]3O	11.6% [at 11.4 µM]	–
CC1(C)SC(=S)N(Cc2ccc3c(c2)OCO3)C1N(O)C(=O)NC1CCCCC1 (centres undefined)	–	2.24 µM (active)
O=C(c1c[nH]c(=O)n(-c2ccccc2)c1=O)N1CCc2ccccc21	1.94%	–
CC(=O)CC(=O)[C@@]1(O)CC[C@@H]2[C@@H]3C=C(C)C4=CC(=O)CC[C@@H]4[C@H]3CC[C@]21C	1.91% [at 25.6 µM]	–
c1ccc2cc(C3=NCCN3)ncc2c1	-18.2%	–
CCC[C@@H]1C[C@@]1(CCC)C(NC(=O)c1ccco1)c1ccc(Cl)cc1 (some centres undefined)	–	3.98 µM (active)
C(=C1/CCCC2=C1Nc1ncnn1C2c1ccccc1)/c1ccccc1 (centres undefined)	2.54%	–
CC(=O)ON(C(C)=O)S(=O)(=O)c1ccc(Cl)cc1	12.6%	–
O=C1c2ccccc2-c2ccc(N(Cc3ccc(Br)cc3)Cc3ccc(Br)cc3)cc21	-1.8% [at 11.4 µM]	–
Nc1c(OCC(=O)O)ccc2cc(S(=O)(=O)O)ccc12	-4.66% [at 11.4 µM]	–
Cc1cc(N2CCN(C)CC2)n2nc(-c3ccc(Cl)cc3)nc2n1	15% [at 11.4 µM]	–
Cc1cc(C)cc(N2C(=O)CC(Sc3nnnn3-c3ccccc3)C2=O)c1 (centres undefined)	-1.09%	–
O=C(c1ccco1)N1CCN(C(=O)c2nn3cccnc3c2Cl)CC1	0.557%	–
CC(=O)N1CCC2(CCCN(Cc3ccccc3)C2)CC1	–	2.51 µM (active)
Cc1cccc(CN2CCN([C@@H](c3ccccc3)c3ccc(Cl)cc3)CC2)c1	–	3.16 µM (active)

Structure (SMILES)	activity, negative = inhibition	AC50
C#CCSc1nnc(-c2cc3c(C(F)(F)F)nn(C)c3s2)n1C	-7.93%	–
O=C1C2C3C=CC(C2C(=O)N1CN1CCOCC1)C1C2C(=O)N(CN4CCOCC4)C(=O)C2C31 (centres undefined)	17.4% [at 11.4 µM]	–
CC(=O)OC[C@H]1O[C@@H](ON=C(C)C)[C@H](OC(C)=O)[C@@H](OC(C)=O)[C@H]1OC(C)=O	–	3.16 µM (active)
CC(=O)N1CCC2(CCCN(C(c3ccccc3)c3ccccc3)C2)CC1	–	7.94 µM (active)
CC(=O)N1CCC2(CC1)CN(C(c1ccccc1)c1ccccc1)C2	13.1%	–
Cc1cc(CNC(=O)[C@@H]2C[C@H]2[C@@H](NP(=O)(c2ccccc2)c2ccccc2)c2ccccc2)nn1C	4.62%	–
S=C(S)NCCCn1ccnc1	–	0.794 µM (active)
O=C(O)/C=C\C(=O)Nc1cccc2c1-c1ccccc1C2=O	10.1% [at 11.4 µM]	–
O=C(O)Cn1c(-c2ccccc2)nc2ccccc21	-25.1%	–
Cc1cc(N)n(-c2ccccc2)n1	9.11%	–
C(/C=C\c1ccccc1)=Nc1ccc2c(c1)Cc1ccccc1-2	-10.4% [at 11.4 µM]	–
CC(/C=C/c1ccco1)=N/NC(=O)c1ccccc1Cl	-12.5%	–
Cc1csc(NC(=O)CCNS(=O)(=O)c2ccc3c(c2)c(=O)n(C)c(=O)n3C)n1	-6.75%	–
Cc1nc(NC(=O)c2ccccc2)sc1-c1csc(Nc2ccc(F)cc2)n1	-28.9%	–
Cc1ccc(=O)n(-c2ccccc2)c1	-4.98%	–
O=C1Nc2ccccc2C1=Nc1ccc(S(=O)(=O)Nc2nccs2)cc1	16.3% [at 11.4 µM]	–
O=C(NC(=S)Nc1cccc(Cl)c1N1CCCCC1)c1ccco1	-24.3%	–
CC(O)CN(CCC(N)=O)CCC(N)=O (centres undefined)	0.2%	–
COCCNC(=O)CSc1nc2ccc(N3CCOCC3)cc2c(=O)n1Cc1ccc(OC)cc1	-6.47%	–
C[C@@H](Cc1ccccc1)Nc1ncnc2c1ncn2[C@@H]1O[C@@H](CO)[C@H](O)[C@@H]1O	-5.49%	–
Clc1ccc(CCNc2nc3ccccc3s2)cc1	–	3.55 µM (active)
COc1ccc2c(CC(=O)NCC3CCC(C(=O)O)CC3)cc(=O)oc2c1 (centres undefined)	–	6.31 µM (active)
C=CCNC(=O)C1CCN(S(=O)(=O)CC)CC1	-8.48%	–
CN[C@@H]1[C@H](O[C@@H]2O[C@H](CO)[C@@H](N)[C@H](O)[C@@H]2O)O[C@H]2C[C@@H](N)[C@@H](O[C@H]3[C@@H](O)[C@H](O)[C@H](N)C[C@@H]3N)O[C@H]2[C@H]1O	5.28% [at 25.6 µM]	–
